From publication PMC3218832 come the findings set out here.

Holding throughout (test): protein binding microarray; high values mean tight binding
Settings in all cases: dsDNA, one strand shown

Assay [1] has as its target RELARELA (p65 homodimer) (Homo sapiens, UniProt Q04206 1-307).
In assay [2] the target is p50p50 homodimer (Homo sapiens, UniProt P19838 7-356).
Assay [3] has as its target T1, p52p52 homodimer (Homo sapiens, UniProt Q00653 4-332).
T1 sequence: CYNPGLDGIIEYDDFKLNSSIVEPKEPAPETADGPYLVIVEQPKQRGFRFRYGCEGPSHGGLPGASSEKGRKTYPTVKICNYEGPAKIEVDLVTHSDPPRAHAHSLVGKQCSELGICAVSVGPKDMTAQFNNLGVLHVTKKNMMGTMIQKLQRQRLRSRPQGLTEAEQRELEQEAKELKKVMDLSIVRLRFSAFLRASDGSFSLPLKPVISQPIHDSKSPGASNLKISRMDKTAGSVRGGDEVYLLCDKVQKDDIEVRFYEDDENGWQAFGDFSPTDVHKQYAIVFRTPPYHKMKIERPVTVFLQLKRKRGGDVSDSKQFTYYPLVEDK

For assay [4], the target named is RELA (p65) subunit of heterodimer;p50 subunit (Homo sapiens;Homo sapiens, UniProt Q04206;P19838 1-307;7-356).
Sequence of RELA (p65) subunit of heterodimer;p50 subunit (Q04206 1-307, chain 1 of 2): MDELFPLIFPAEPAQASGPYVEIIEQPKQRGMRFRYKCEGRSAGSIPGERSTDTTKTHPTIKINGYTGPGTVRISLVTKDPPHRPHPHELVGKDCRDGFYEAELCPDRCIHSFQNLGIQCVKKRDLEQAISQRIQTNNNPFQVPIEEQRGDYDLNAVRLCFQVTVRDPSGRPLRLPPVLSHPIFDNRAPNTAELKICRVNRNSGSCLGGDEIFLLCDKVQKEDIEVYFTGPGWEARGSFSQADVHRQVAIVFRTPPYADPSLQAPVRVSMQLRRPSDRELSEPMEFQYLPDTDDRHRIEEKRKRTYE
Sequence of RELA (p65) subunit of heterodimer;p50 subunit (P19838 7-356, chain 2 of 2): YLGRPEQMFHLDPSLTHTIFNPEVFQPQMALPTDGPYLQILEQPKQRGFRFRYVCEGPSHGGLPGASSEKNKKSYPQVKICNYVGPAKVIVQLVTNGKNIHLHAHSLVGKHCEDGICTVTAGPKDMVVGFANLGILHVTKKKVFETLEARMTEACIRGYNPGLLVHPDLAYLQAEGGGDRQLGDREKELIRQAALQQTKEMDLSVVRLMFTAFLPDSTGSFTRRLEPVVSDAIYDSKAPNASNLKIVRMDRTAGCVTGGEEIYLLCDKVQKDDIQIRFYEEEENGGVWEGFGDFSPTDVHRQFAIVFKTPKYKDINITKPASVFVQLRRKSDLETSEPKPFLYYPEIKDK
For assay [5], the target named is RELA (p65) subunit of heterodimer;p52 subunit (Homo sapiens;Homo sapiens, UniProt Q04206;Q00653 1-307;4-332).
Assay [6] deals with RELB subunit;p50 subunit (Homo sapiens;Homo sapiens, UniProt Q01201;P19838 120-401;7-356).
Assay [7] concerns the target T2, RELB subunit;p52 subunit (Homo sapiens;Homo sapiens, UniProt Q01201;Q00653 120-401;4-332).
T2 sequence 1: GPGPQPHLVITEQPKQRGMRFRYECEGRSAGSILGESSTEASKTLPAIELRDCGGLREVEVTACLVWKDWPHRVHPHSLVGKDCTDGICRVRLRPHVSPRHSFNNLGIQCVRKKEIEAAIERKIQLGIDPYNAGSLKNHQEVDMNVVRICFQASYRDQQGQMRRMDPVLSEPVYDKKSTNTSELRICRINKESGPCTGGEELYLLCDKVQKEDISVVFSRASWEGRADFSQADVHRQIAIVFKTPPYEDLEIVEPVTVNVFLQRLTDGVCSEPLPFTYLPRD
T2 sequence 2: T1 sequence

Assay [8] deals with C-Rel subunit;p50 subunit (Homo sapiens;Homo sapiens, UniProt Q04864;P19838 1-285;7-356).
Assay [9] concerns the target T3, C-Rel subunit;p52 subunit (Homo sapiens;Homo sapiens, UniProt Q04864;Q00653 1-285;4-332).
T3 sequence 1: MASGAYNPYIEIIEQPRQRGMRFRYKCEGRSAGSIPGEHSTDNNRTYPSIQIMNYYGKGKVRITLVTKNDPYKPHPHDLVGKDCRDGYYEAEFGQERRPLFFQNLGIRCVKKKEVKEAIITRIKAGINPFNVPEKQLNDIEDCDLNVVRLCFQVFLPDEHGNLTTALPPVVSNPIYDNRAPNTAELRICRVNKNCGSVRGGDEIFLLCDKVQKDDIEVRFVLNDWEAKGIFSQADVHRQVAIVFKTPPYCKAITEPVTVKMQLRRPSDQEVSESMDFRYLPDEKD
T3 sequence 2: T1 sequence

Sequence of RELARELA (p65 homodimer) (Q04206 1-307): as the sequence (Q04206 1-307, chain 1 of 2) above
Sequence of p50p50 homodimer (P19838 7-356): as the sequence (P19838 7-356, chain 2 of 2) above

For the sequence AGATGTTCCCT, the binding signal in assay [1] was 0.238 z-score; in assay [2], 0.414 z-score; in assay [3] it was 0.229 z-score; in assay [4], 0.235 z-score; in assay [5], -0.0295 z-score; in [6] it was 0.0779 z-score. The binding signal in assay [7] is -0.091 z-score; in assay [8] it was 0.0801 z-score; in [9], -0.204 z-score.
Turning to CAATGAATCCC, the binding signal in assay [1] is -0.259 z-score; in assay [2], -0.487 z-score; in [3], -0.235 z-score; in assay [4], -0.428 z-score; in assay [5] it was -0.353 z-score; in [6] it was -0.22 z-score. The results for the binding signal in [7], in assay [8] and in assay [9] were -0.356 z-score, -0.0958 z-score and -0.345 z-score, respectively.
On to CGGTACTCCCT, for which the binding signal amounted to 0.445 z-score in assay [1]; 0.837 z-score in [2]; 0.708 z-score in assay [3]; 0.515 z-score in [4]; 0.425 z-score in assay [5]; 0.724 z-score in assay [6]. Moreover, the binding signal in assay [7] was found to be 0.415 z-score; in [8], 0.323 z-score; in assay [9], 0.382 z-score.
In the case of AAAATAACCCC, the binding signal in assay [1] was 0.617 z-score; in [2], 1.07 z-score; in assay [3], 1.26 z-score; in assay [4] it was 1.03 z-score; in assay [5], 1.24 z-score; in assay [6] it was 0.895 z-score. Moreover, the binding signal in assay [7] stood at 1.14 z-score; in [8], 0.682 z-score; in assay [9] it was 1.16 z-score.
Consider CGGATGGCCCT, for which the binding signal in [1] is -1 z-score; in [2], -1.09 z-score; in assay [3], -0.625 z-score; in assay [4], -0.472 z-score; in assay [5] it was -0.684 z-score; in assay [6] it was -0.367 z-score. Also, the figures for the binding signal in assay [7], in assay [8] and in [9] were -0.331 z-score, -0.715 z-score and -0.706 z-score, respectively.
Regarding AGGAGGTCCCC, the binding signal in [1] came out at 0.488 z-score; in assay [2], 0.454 z-score; in assay [3] it was 0.466 z-score; in assay [4], 0.767 z-score; in assay [5], 0.75 z-score; in assay [6], 0.631 z-score. For the same sequence, the binding signal in [7] was 0.644 z-score; in [8], 0.617 z-score; in assay [9], 0.715 z-score.
As for CGGGTTACCCT, the binding signal in assay [1] was 0.242 z-score; in assay [2] it was -0.264 z-score; in assay [3], -0.0855 z-score; in [4], -0.112 z-score; in assay [5], -0.124 z-score; in assay [6], 0.063 z-score. Further, the binding signal in assay [7] is -0.22 z-score; in assay [8], -0.0809 z-score; in assay [9] it was -0.0258 z-score.
Take CGGGTAGTCCC: the binding signal in [1] is 1.24 z-score; in assay [2], 0.936 z-score; in assay [3], 1.66 z-score; in assay [4], 1.36 z-score; in assay [5], 1.23 z-score; in assay [6], 0.735 z-score. Further, the binding signal in assay [7] is 1.17 z-score; in assay [8] it was 1.09 z-score; in assay [9] it was 1.5 z-score.
As for CGAATATTCCC, the binding signal worked out at 1.87 z-score in [1]; 0.695 z-score in [2]; 0.525 z-score in [3]; 0.873 z-score in assay [4]; 0.929 z-score in assay [5]; 0.405 z-score in assay [6]. Moreover, the binding signal in assay [7] came out at 0.536 z-score; in [8] it was 0.941 z-score; in assay [9], 0.858 z-score.
AAATACGTCCC: the binding signal in assay [1] was found to be 0.519 z-score; in assay [2], 0.264 z-score; in assay [3], 0.547 z-score; in assay [4], 0.144 z-score; in assay [5] it was 0.183 z-score; in [6], 0.285 z-score. Besides, the binding signal in [7] was 0.334 z-score; in [8], 0.368 z-score; in assay [9] it was -0.029 z-score.
CGATGGGCCCT: the binding signal was -0.936 z-score in assay [1]; -1.43 z-score in assay [2]; -0.601 z-score in [3]; -0.968 z-score in assay [4]; -0.798 z-score in assay [5]; -0.95 z-score in assay [6]. Besides, the binding signal in [7] is -0.85 z-score; in assay [8], -1.73 z-score; in assay [9], -0.583 z-score.
For the sequence AAGAAGGTCCT, the binding signal is -0.0161 z-score in [1]; -1.4 z-score in assay [2]; -0.396 z-score in assay [3]; -1.13 z-score in assay [4]; -0.801 z-score in assay [5]; -0.786 z-score in assay [6]. Also, the binding signal in assay [7] was -0.511 z-score; in [8] it was -1.3 z-score; in assay [9], -0.718 z-score.
Turning to AAGAGGTTCCT, the binding signal in assay [1] is 0.0133 z-score; in [2], -1.79 z-score; in assay [3], -0.462 z-score; in [4] it was -0.943 z-score; in [5], -0.822 z-score; in assay [6] it was -0.701 z-score. For the same sequence, the binding signal in [7] is -0.585 z-score; in assay [8], -1.22 z-score; in assay [9], -0.637 z-score.
Regarding AAGGTCACCCT, the binding signal in [1] was -0.86 z-score; in assay [2], -1.49 z-score; in assay [3] it was -0.495 z-score; in [4], -0.903 z-score; in assay [5], -0.928 z-score; in assay [6], -0.645 z-score. In addition, the results for the binding signal in [7], in [8] and in [9] were -0.697 z-score, -1.21 z-score and -0.77 z-score, respectively.
Turning to GAGGGCCTCCT, the binding signal in assay [1] was -0.673 z-score; in assay [2] it was -1.05 z-score; in assay [3], -0.564 z-score; in [4], -0.901 z-score; in [5], -0.776 z-score; in [6], -0.873 z-score. Also, the binding signal in assay [7] is -0.69 z-score; in assay [8] it was -1.21 z-score; in assay [9], -0.843 z-score.
